The nature of experiment [1]: qHTS RealTime-Glo MT Cell Viability Assay in HepG2 cells - 8 hour (AID 1224873). Also: nearly all actives have a fitted effect of over 55% in size. Also: potency is read from the fitted curve at half-maximal effect. The method in brief:
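HepG2 cells mixed with RealTime-Glo MT reagents (NanoLuc plus cell-permeant prosubstrate) were seeded at 600 cells/well, incubated 5 h at 37 C/5% CO2, then pinned with compounds in DMSO; nonlytic luminescence tracked viability during 40 h treatment.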
A general note: qHTS replaces the single test concentration by a dilution series.

Experiment [2] can be described thus: A CellTox Green Cytotoxicity Assay to monitor cytotoxicity in HEK293 cells - 24 hour (AID 1224875). Also: nearly all actives have a fitted effect of over 45% in size. Also: potency is read from the fitted curve at half-maximal effect. The method in brief:
(§1)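 HEK293 cells premixed with CellTox Green dye were seeded at 600 cells/well and left 5 h at 37 C/5% CO2 before pin transfer of 23 nL compound in DMSO. Fluorescence from dye bound to dead-cell DNA was read during 40 h treatment.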

A short description of experiment [3]: A CellTox Green Cytotoxicity Assay to monitor cytotoxicity in HepG2 cells - 16 hour (AID 1224876). Also: nearly all actives have a fitted effect of over 45% in size. Also: potency is read from the fitted curve at half-maximal effect. In short, it runs like this: (§2)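 HepG2 cells were seeded together with the CellTox Green dye at 600 cells/well, left 5 h at 37 C/5% CO2, then given compounds in DMSO. Fluorescence from dye bound to dead-cell DNA was read repeatedly over 40 h of treatment at 37 C.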

Experiment [4] can be described thus: qHTS RealTime-Glo MT Cell Viability Assay in HepG2 cells - 32 hour (AID 1224877). Also: nearly all actives have a fitted effect of over 55% in size. Also: potency is read from the fitted curve at half-maximal effect. The method in brief: (§3)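 HepG2 cells (600/well) were dispensed with RealTime-Glo reagents, incubated 5 h at 37 °C, then treated with compounds in DMSO for up to 40 h. Nonlytic NanoLuc luminescence reflecting viable cells was read at each stated time point.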
Experiment [5] can be described thus: A CellTox Green Cytotoxicity Assay to monitor cytotoxicity in HepG2 cells - 24 hour (AID 1224878). Also: nearly all actives have a fitted effect of over 45% in size. Also: potency is read from the fitted curve at half-maximal effect. In short, it runs like this:
as §2

Experiment [6] can be described thus: A CellTox Green Cytotoxicity Assay to monitor cytotoxicity in HepG2 cells - 40 hour (AID 1224879). Also: nearly all actives have a fitted effect of over 40% in size. Also: potency is read from the fitted curve at half-maximal effect. In short, it runs like this:
as §2

The nature of experiment [7]: qHTS RealTime-Glo MT Cell Viability Assay in HEK293 cells - 0 hour (AID 1224880). Also: top concentration of the series differs between compounds; nearly all actives have a fitted effect of over 45% in size. The method in brief: (§4)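 HEK293 cells mixed with RealTime-Glo reagents (NanoLuc plus cell-permeant prosubstrate) at 600 cells/well, preincubated 5 h at 37 C/5% CO2, then given 23 nL compound in DMSO. Nonlytic luminescence from viable cells was read at 0, 8, 16, 24, 32 and 40 h.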
The nature of experiment [8]: A CellTox Green Cytotoxicity Assay to monitor cytotoxicity in HEK293 cells - 32 hour (AID 1224881). Also: nearly all actives have a fitted effect of over 40% in size. Also: potency is read from the fitted curve at half-maximal effect. In short, it runs like this:
as §1

The nature of experiment [9]: A CellTox Green Cytotoxicity Assay to monitor cytotoxicity in HepG2 cells - 0 hour (AID 1224882). Also: nearly all actives have a fitted effect of over 35% in size. The method in brief: as §2
The nature of experiment [10]: A CellTox Green Cytotoxicity Assay to monitor cytotoxicity in HepG2 cells - 32 hour (AID 1224883). Also: nearly all actives have a fitted effect of over 50% in size. Also: potency is read from the fitted curve at half-maximal effect. The method in brief:
as §2

Experiment [11] is described as follows: A CellTox Green Cytotoxicity Assay to monitor cytotoxicity in HEK293 cells - 8 hour (AID 1224884). Also: nearly all actives have a fitted effect of over 35% in size. The method in brief:
as §1

A short description of experiment [12]: qHTS RealTime-Glo MT Cell Viability Assay in HepG2 cells - 16 hour (AID 1224885). Also: nearly all actives have a fitted effect of over 50% in size. Also: potency is read from the fitted curve at half-maximal effect. The method in brief:
as §3

Experiment [13] in a line: qHTS RealTime-Glo MT Cell Viability Assay in HEK293 cells - 24 hour (AID 1224886). Also: nearly all actives have a fitted effect of over 50% in size. Also: potency is read from the fitted curve at half-maximal effect. In short, it runs like this:
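HEK293 cells seeded with NanoLuc/prosubstrate reagent, rested 5 h at 37 C, then dosed and kept at 37 C up to 40 h. Nonlytic real-time luminescence from viable cells read at 0, 8, 16, 24, 32 and 40 h.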

The nature of experiment [14]: qHTS RealTime-Glo MT Cell Viability Assay in HEK293 cells - 8 hour (AID 1224887). Also: top concentration of the series differs between compounds; nearly all actives have a fitted effect of over 50% in size. In short, it runs like this: as §4
Experiment [15] in a line: A CellTox Green Cytotoxicity Assay to monitor cytotoxicity in HEK293 cells - 16 hour (AID 1224888). Also: nearly all actives have a fitted effect of over 35% in size. The method in brief: as §1
The nature of experiment [16]: qHTS RealTime-Glo MT Cell Viability Assay in HepG2 cells - 0 hour (AID 1224889). Also: nearly all actives have a fitted effect of over 50% in size. The method in brief:
as §3

Experiment [17] can be described thus: A CellTox Green Cytotoxicity Assay to monitor cytotoxicity in HepG2 cells - 8 hour (AID 1224890). Also: nearly all actives have a fitted effect of over 45% in size. Also: potency is read from the fitted curve at half-maximal effect. In short, it runs like this: as §2
Experiment [18] in a line: qHTS assay to identify small molecule antagonists of the estrogen receptor alpha (ER-alpha) signaling pathway using the BG1 cell line in the presence of 0.1 nM 17-beta-estradiol - cell viability counter screen (AID 1259241). Also: nearly all actives have a fitted effect of over 40% in size. Also: potency is read from the fitted curve at half-maximal effect. The method in brief: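 Live-cell protease activity (CellTiter-Fluor fluorescence, 30 min) was read in the same wells after VM7Luc4E2 cells had been exposed to compounds with 0.1 nM 17beta-estradiol for 22 hr at 37C.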

The nature of experiment [19]: qHTS assay to identify small molecule antagonists of the androgen receptor (AR) signaling pathway using the MDA cell line in the presence of 0.5 nM R1881 - cell viability counter screen (AID 1259242). Also: nearly all actives have a fitted effect of over 45% in size. The method in brief: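 MDA-kb2 cells (human breast carcinoma, stably carrying MMTV-luciferase reporter) were exposed to compounds with 0.5 nM R1881 (final) for 16 hr at 37C, 0% CO2; viability then read as live-cell protease fluorescence (CellTiter-Fluor, 30 min) in the same wells.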

A short description of experiment [20]: qHTS RealTime-Glo MT Cell Viability Assay in HEK293 cells - 40 hour (AID 1224874). Also: nearly all actives have a fitted effect of over 50% in size. Also: potency is read from the fitted curve at half-maximal effect. The conditions noted are these: RealTime-Glo luminescence; max response: stronger effect = lower value. The method in brief:
as §4

A number with no mark means an inactive call. Inconclusive results are not listed. Active and inactive are the calls of the source. Calls follow the shape of the dose curve; as a rule, active = well fitted curve in the direction sought with a large enough effect in the repeat runs; inconclusive = weak or mixed curves; inactive = no such curve, though single readings can be large; an effect the other way counts as inactive or inconclusive.
% is scaled to controls: 0 for no effect and ±100 for the full control effect.

Take `C1CC(COCC2CO2)CCC1COCC1CO1` (centres undefined): the Potency entry in [1], in experiment [2], in experiment [3], in [4], in experiment [5] and in experiment [6] was “inactive” each time. In addition, the Potency result in experiment [7], in experiment [8], in [9], in experiment [10], in [11] and in [12] was “inactive” each time. For the same compound, the Potency entry in experiment [13], in experiment [14], in [15], in experiment [16], in [17] and in [18] was “inactive” throughout. Moreover, the Potency entry in experiment [19] is “inactive”.
Take `Cc1cncc(C)c1`: the Potency entry in [1], in experiment [3], in experiment [4], in experiment [5], in experiment [7] and in experiment [10] was “inactive” throughout. Further, the Potency entry in [13], in experiment [14], in experiment [16], in [18] and in experiment [19] was “inactive” in each case. In addition, the max response in experiment [20] was 0.584%.
On to `Cc1occc1SSc1ccoc1C`, for which the Potency result in [1], in experiment [4], in experiment [7], in [9], in [11] and in [12] was “inactive” each time. For the same compound, the Potency result in [13], in experiment [14], in experiment [15], in experiment [16], in [18] and in [19] was “inactive” in each case. In [20], the max response was -28.3%. The Potency in experiment [6], in experiment [8] and in experiment [10] was 54.9 µM (active) in each case.
As to `CCCC(CC)CCCCCCCN` (centres undefined), the Potency result in experiment [1], in experiment [4], in experiment [9], in experiment [12], in [17] and in experiment [18] was “inactive” throughout. For the same compound, the Potency entry in experiment [19] is “inactive”. In addition, the Potency in experiment [20] is 56.3 µM (active); in experiment [8] it was 44.7 µM (active); in [13], 56.3 µM (active).
As for `O=C(c1ccccc1)c1cc(Cl)ccc1O`, the Potency entry in [1], in experiment [3], in experiment [4], in [5], in experiment [6] and in experiment [7] was “inactive” each time. Also, the Potency entry in experiment [9], in [10], in experiment [11], in [16], in experiment [17] and in experiment [18] was “inactive” throughout. In addition, in experiment [19], the Potency result is “inactive”. The max response in [20] was -24.1%.
For `C=C[C@](C)(O)CC[C@@H]1[C@@]2(C)CCCC(C)(C)[C@@H]2CC[C@@]1(C)O`, the Potency in [1] is 49 µM (active); in experiment [20], 21.9 µM (active); in experiment [3] it was 54.9 µM (active); in experiment [4] it was 54.9 µM (active); in [8], 43.6 µM (active); in experiment [10] it was 49 µM (active). Besides, the Potency in [12] is 49 µM (active); in experiment [13], 21.9 µM (active); in [17], 54.9 µM (active). Moreover, the Potency result in experiment [7], in experiment [9], in experiment [16], in experiment [18] and in [19] was “inactive” each time.
As to `C/C=C/c1ccc(OC)c(OC)c1`, the Potency entry in experiment [1], in [2], in experiment [3], in experiment [4], in [5] and in experiment [6] was “inactive” in each case. Also, the Potency result in experiment [7], in experiment [8], in [9], in [10], in experiment [11] and in experiment [12] was “inactive” in each case. Further, the Potency entry in experiment [13], in experiment [14], in experiment [15], in experiment [16], in [17] and in experiment [18] was “inactive” in each case. In addition, in experiment [19], the Potency result was “inactive”.
As for `CC(=O)Oc1ccc(C2(c3ccc(OC(C)=O)cc3)Oc3ccccc3NC2=O)cc1`, the Potency entry in [1], in experiment [2], in experiment [3], in [4], in experiment [7] and in experiment [8] was “inactive” in each case. The Potency result in [9], in experiment [11], in [12], in experiment [13], in experiment [14] and in experiment [15] was “inactive” in each case. Moreover, the Potency entry in experiment [16], in experiment [17], in [18] and in experiment [19] was “inactive” throughout.
As to `C=CC(=O)OCCC#N`, the Potency entry in [1], in experiment [2], in experiment [3], in [4], in [5] and in experiment [6] was “inactive” throughout. Also, the Potency entry in experiment [7], in [8], in [9], in experiment [10], in [12] and in [14] was “inactive” each time. In addition, the Potency entry in [15], in experiment [16], in experiment [17], in [18] and in experiment [19] was “inactive” each time.
For the compound `CC(=O)Oc1ccc(C2(c3ccc(OC(C)=O)cc3)C(=O)Nc3ccccc32)cc1`, in [20], the max response was -6.95%. The Potency result in experiment [2], in experiment [3], in experiment [4], in experiment [5], in experiment [6] and in experiment [7] was “inactive” each time. The Potency result in experiment [8], in [9], in experiment [10], in experiment [11], in [12] and in experiment [13] was “inactive” each time. The Potency result in experiment [14], in experiment [15], in [16], in experiment [17] and in [19] was “inactive” each time.
Take `Oc1ccc(-c2ccc(O)cc2)cc1`: the Potency result in [1], in [2], in experiment [3], in experiment [4], in [5] and in [6] was “inactive” in each case. In addition, the Potency entry in experiment [7], in experiment [8], in experiment [9], in [10], in [11] and in [14] was “inactive” each time. Also, the Potency entry in experiment [15], in experiment [16], in experiment [18] and in [19] was “inactive” in each case.
On to `Cc1ccc2ccc3cccc4ccc1c2c34`, for which the Potency entry in experiment [1], in experiment [2], in experiment [3], in experiment [4], in experiment [7] and in experiment [8] was “inactive” throughout. Further, the Potency entry in experiment [9], in experiment [10], in experiment [11], in experiment [12], in experiment [14] and in experiment [15] was “inactive” throughout. Besides, the Potency entry in experiment [16], in experiment [17], in experiment [18] and in experiment [19] was “inactive” throughout.
In the case of `O=C(NO)c1ccccc1`, the Potency entry in experiment [1], in experiment [4], in experiment [7], in experiment [9], in [12] and in experiment [14] was “inactive” in each case. Further, the Potency result in [16], in experiment [18] and in experiment [19] was “inactive” each time.
On to `Oc1cc2ccccc2cc1O`, for which the Potency result in experiment [1], in experiment [3], in experiment [4], in experiment [5], in experiment [10] and in experiment [11] was “inactive” each time. Besides, the Potency entry in [12], in [16], in [17], in [18] and in experiment [19] was “inactive” throughout.
With `CCN(CC)CCOC(=O)C1(C2CCCCC2)CCCCC1`, the Potency result in [1], in experiment [4], in experiment [11], in experiment [12], in experiment [18] and in experiment [19] was “inactive” in each case. Moreover, the Potency in [2], in experiment [3], in [5], in experiment [6], in experiment [8] and in [10] was 23.9 µM (active) in each case.
On to `Cc1ccc(N)cc1O`, for which the Potency result in experiment [1], in [4], in experiment [7], in experiment [9], in experiment [12] and in experiment [14] was “inactive” in each case. Further, the Potency entry in [16], in experiment [17] and in experiment [19] was “inactive” in each case. In addition, in [18], the Potency is 61.1 µM (active).

Source of the values: PubChem BioAssay (Tox21).
